Results from PubChem BioAssay AID686978 (National Center for Advancing Translational Sciences (NCATS), 2013).
In all, about 420,000 compounds went through this assay and about 64,000 (15%) were called active. About 27% were inconclusive and are not listed. Calls follow the shape of the dose curve; as a rule, active = well fitted inhibition curve with a large enough effect; inconclusive = small, poorly fitted or top-dose-only effect; inactive = flat fitted curve, though single readings scatter. Only a sample is shown. Where a call stands in place of a potency, no number is given.

assay: qHTS for Inhibitors of human tyrosyl-DNA phosphodiesterase 1 (TDP1): qHTS in cells in absence of CPT; conditions: DT40 Tdp1-/- hTDP1 cells, no CPT, ATP luminescence, 48 h; activity change, negative = growth inhibition: at 46.2 µM (top of the series); also: nearly all actives have a fitted effect of over 55% in size
Method in brief: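 Growth of hTDP1-complemented DT40 Tdp1-knockout cells is measured by ATP luminescence after at least 48 hr compound exposure at 37 °C, with DMSO substituting for the 20 nM CPT used in the parallel screen.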
Potency is read from the fitted curve at half-maximal effect.

Row | SMILES | Potency
1 | COc1cccc(CN2CCC(C(=O)NC(c3ccc4c(c3)OCO4)c3ccccn3)CC2)c1 (stereo not drawn) | inactive
2 | Cc1cc2c3ccccc3[nH]c(=O)n2n1 | inactive
3 | CN1CCN(C(=O)/C(=C\c2ccc3c(c2)OCO3)NC(=O)c2cccs2)CC1 | inactive
4 | Fc1ccc(-c2ccc(-c3nn4c(-c5ccco5)nnc4s3)o2)cc1 | inactive
5 | O=C(CC(=O)c1cccnc1)c1ccccc1 | 20.6 µM (active)
6 | CCOc1ccc(NC(=O)CN(C)C(=O)c2c(C)noc2C)cc1OCC | inactive
7 | Cc1ccc(N2CC(C(=O)NCCS(=O)(=O)N3CCN(c4ccccc4)CC3)CC2=O)cc1 (stereo not drawn) | inactive
8 | CC(C(=O)NCCc1ccc(S(N)(=O)=O)cc1)N1C(=O)CC(C)(C)Sc2ccccc21 (stereo not drawn) | inactive
9 | Cc1cccc(-n2cnc(C(=O)NNC(=S)Nc3ccccc3)c2)n1 | 23.1 µM (active)
10 | O=c1n(Cc2cccc(C(F)(F)F)c2)c2ccccc2c2nc(-c3ccccc3)nn12 | 25.9 µM (active)
11 | COc1ccc(C(=O)Nc2ccc(C(=O)NCC3CCCO3)cc2)c(OC)c1OC (stereo not drawn) | inactive
12 | Cc1ccc(S(=O)(=O)N2CCC(C(=O)N3CCCCCCC3)CC2)cc1 | 20.6 µM (active)
13 | CCc1ccc(NC(=O)Cn2nnc(C(=O)NCc3ccc4c(c3)OCO4)c2N)cc1 | inactive
14 | CC(Oc1ccc(Cl)cc1)C(=O)Nc1ncccn1 (stereo not drawn) | inactive
15 | CC(=O)c1ccc(NC(=O)Nc2ccc([N+](=O)[O-])cc2C)cc1 | 16.4 µM (active)
16 | O=C(NCc1ccccn1)c1cc2ccccc2oc1=O | inactive
17 | NC(=O)c1ccc(N2CCOCC2)nc1 | inactive
18 | CC(=O)NC(c1ccccc1)c1nc(-c2ccccc2C)cs1 (stereo not drawn) | inactive
19 | Cc1ccc(S(=O)(=O)c2nnn3c2nc(N2CCN(c4ccccn4)CC2)c2ccccc23)cc1 | inactive
20 | Cc1cc(/C=N/NC(N)=O)c(C)n1C1CCCCC1 | inactive
21 | CC1Cc2cc(S(=O)(=O)CCC(=O)NCc3ccc(Cl)cc3)ccc2N1C(=O)C1CC1 (stereo not drawn) | 4.61 µM (active)
22 | O=C(CSCc1ccccc1Cl)NNC(=O)c1ccccc1 | inactive
23 | CCn1c(O)c2ccc(C(=O)N=NC(=O)c3cccnc3)cc2c1O | inactive
24 | O=C(CN1C(=O)NC2(CCCC2)C1=O)Nc1cc(C(F)(F)F)ccc1N1CCOCC1 | inactive
25 | CCN(Cc1ccccc1)C(=O)CSc1nc(C)cc2c1C(=O)OC2 | inactive
26 | CCOC(=O)C1CCN(CCC(=O)Nc2cccc(C)c2)CC1 | inactive

Row | SMILES | Potency
27 | Cc1ccc(Cl)cc1N1CCN(C(=O)c2cnc3c(-c4ccc(F)cc4)c(C)nn3c2C)CC1 | inactive
28 | Cc1ccc2c(c1)-c1c(cnn1CC(=O)Nc1ccccc1C#N)CO2 | inactive
29 | Cc1nc2ccccn2c1C(=O)NN=C1CCN(C)CC1 | inactive
30 | CCOc1ccccc1CNC(=O)c1cnc2c(-c3ccc(OCC)c(OCC)c3)c(C)nn2c1C | 11.6 µM (active)
31 | COc1ccccc1-c1nc(C#N)c(N2CCC(C(N)=O)CC2)o1 | inactive
32 | COc1cc(SC)ccc1C(=O)Nc1nc(C)cs1 | 11.6 µM (active)
33 | COc1ccccc1OCCC(=O)OCC(=O)NC(=O)NC(C)(C)C | inactive
34 | O=C(COc1ccc([N+](=O)[O-])cc1Cl)Nn1cnnc1 | inactive
35 | Cc1ccc(NC(=O)C(C)OC(=O)Cc2c[nH]c3ccccc23)cc1S(=O)(=O)N1CCOCC1 (stereo not drawn) | inactive
36 | O=C(C1CCC1)N1CCN(S(=O)(=O)c2ccc([N+](=O)[O-])cc2)CC1 | inactive
37 | COc1ccc(-c2nnc(SC(=O)N3c4ccccc4Sc4ccccc43)o2)cc1 | 7.94 µM (active)
38 | COc1cc(C(=O)NN(CCC#N)C2=NS(=O)(=O)c3ccccc32)cc(OC)c1OC | inactive
39 | Cc1cc(C)cc(OCC(=O)OCC(=O)NC2CCCC2)c1 | inactive
40 | CCCCCOc1ccc(/C=C/C(=O)NCCc2nc3ccccc3[nH]2)cc1OC | 9.2 µM (active)
41 | O=C1C(=O)N(CCCN2CCOCC2)C(c2ccc([N+](=O)[O-])cc2)/C1=C(\O)c1ccc2c(c1)OCCO2 (stereo not drawn) | inactive
42 | O=C1O/C(=C\c2ccc(O)cc2)C(O)=C1c1ccc(O)cc1 | inactive
43 | CN1CCC(OC(=O)COc2ccc(Cl)cc2Cl)CC1 | inactive
44 | CCOc1cc(/C=N/NC(=O)CN2CCCCC2)ccc1O | inactive
45 | Cc1cc(C)c(/C=C2\C(=O)Nc3ccccc32)[nH]1 | inactive
46 | Cc1cccc(CN2CCN(C3CN(Cc4cn(Cc5cc(C)cc(C)c5)nn4)S(=O)(=O)C3)CC2)c1 (stereo not drawn) | 16.4 µM (active)
47 | COC(=O)CSc1nnc(-c2cccnc2)o1 | inactive
48 | Cc1cc(C)n(CCC(=O)N2CCN(S(=O)(=O)c3ccc(C)c(C)c3)CC2)n1 | inactive
49 | CC(C)c1ccc(Nc2ncccc2C#N)cc1 | inactive
50 | Cc1ccc(S(=O)(=O)N(C)C2(C)CCS(=O)(=O)C2)cc1 (stereo not drawn) | inactive
51 | CCS(=O)(=O)N1CCC(n2c(C)nc3cccnc32)CC1 | inactive
52 | Cc1ccc(-c2c3c(=O)n(C)c(=O)n(C)c3cn2-n2cnnc2)cc1 | 20.6 µM (active)

Row | SMILES | Potency
53 | COc1ccc(Cn2ccnc2SCC(=O)Nc2ccc3c(c2)OCO3)cc1 | inactive
54 | Cc1ccc2cc(C)c(N3CCC(C)CC3)nc2c1 | inactive
55 | O=C(Nc1ccc(C(=O)O)c(O)c1)c1ccccc1 | inactive
56 | COc1ccc(NC(=S)NCCN2CCC(C)CC2)cc1 | inactive
57 | COCOCCn1cc(CN2CCS(=O)(=O)N(Cc3ccc(-c4ccccc4)cc3)C(CC(C)C)C2=O)nn1 (stereo not drawn) | 18.4 µM (active)
58 | CCCOc1ccccc1-c1nc(SCCC(=O)O)n[nH]1 | inactive
59 | C=CC(=O)Nc1ccc(Nc2ccnc(Nc3ccc(N4CCN(C)CC4)cc3)n2)cc1 | inactive
60 | CCOC(=O)CSc1nnc(CNC(=O)c2cccs2)n1-c1cc(OC)ccc1OC | inactive
61 | COc1cccc(NC(=O)CN(C)S(=O)(=O)c2ccc(C)cc2)c1 | inactive
62 | COC(=O)Cn1nc(-c2ccccc2)c2cc(Cl)ccc21 | inactive
63 | Oc1ccc(/C=N/Nc2nc(-c3ccccc3F)nc3ccccc23)c(O)c1 | 7.31 µM (active)
64 | O=C(NCC(=O)N1CCCC(C(F)(F)F)C1)c1ccccc1F (stereo not drawn) | inactive
65 | COc1cc(OC)cc(C2=Cc3ccccc3C(CC(=O)c3ccco3)N2c2ccc(-c3cnc(OC)nc3)cc2)c1 (stereo not drawn) | inactive
66 | O=C1NC(c2ccccc2)CCC1(Cl)Cl (stereo not drawn) | inactive
67 | COCCCNC(=O)/C(C#N)=C/c1c(N2CCCCCC2)nc2ccccn2c1=O | inactive
68 | CCCCNC(=O)OCCSCCS(=O)(=O)c1ccc(Cl)cc1 | inactive
69 | COc1ncc2nc(-c3ccc(Cl)cc3)c(=O)n(C)c2n1 | inactive
70 | NCCCC[C@@H]1NC(=O)[C@H](CCC(=O)O)NC(=O)c2cc([N+](=O)[O-])cc(I)c2NCC[C@@H](C(N)=O)NC1=O | inactive
71 | O=C(NNC(=S)NC1CC2CCC1C2)c1ccc(Cl)cc1 (stereo not drawn) | 23.1 µM (active)
72 | O=C1NS(=O)(=O)c2ccccc21 | inactive
73 | Cc1cccc(-n2c(Cc3cc(=O)[nH]c(=O)[nH]3)nnc2SC(C)C)c1 | inactive
74 | CCCCCC(=O)Nc1ccc2oc(-c3ccncc3)nc2c1 | inactive
75 | COC(=O)CNC(=O)c1cc(-c2ccncc2)nc2ccccc12 | inactive
76 | Cn1c(=O)c2c(SCC(=O)NCC3CCCO3)nc(-c3ccccc3F)nc2n(C)c1=O (stereo not drawn) | inactive
77 | O=C(NC(=S)Nc1cccc(-c2ccc(CO)o2)c1)c1cccs1 | 25.9 µM (active)
78 | CCC(C)c1ccc(NC(=S)N2CCCC2)cc1 (stereo not drawn) | 10.3 µM (active)

Row | SMILES | Potency
79 | CN1CCN(CCNC(=O)Nc2ccccc2[N+](=O)[O-])CC1 | inactive
80 | COc1ccc2c(CC(=O)N3CCc4cc(OC)c(OC)cc4C3)coc2c1 | inactive
81 | COc1ccccc1CCNS(=O)(=O)c1cc2c3c(c1)C(C)C(=O)N3CCC2 (stereo not drawn) | 2.91 µM (active)
82 | CC(=O)Cc1nsc(NC(=O)c2ccc(Cl)cc2Cl)n1 | inactive
83 | COc1ccc(CN2C(=O)C(CC(=O)NC3CCCCC3)CC(C(=O)N3CCOCC3)=C2C)cc1 (stereo not drawn) | inactive
84 | COC(=O)CC1C(C)(C)C(OC(C)=O)C2CC3=C4CC(=O)OC(c5ccoc5)[C@]4(C)CCC3[C@@]1(C)C2=O (stereo partly drawn) | inactive
85 | CC(C)CC(=O)NCC(c1ccc2c(c1)OCO2)N1CCN(c2ccc(F)cc2)CC1 (stereo not drawn) | 25.9 µM (active)
86 | CCN(C(=O)CSc1nnc(-c2ccncc2)o1)c1ccccc1 | inactive
87 | CC(C)=CCC/C(C)=C/C(=O)O | inactive
88 | CCOC(=O)c1cccc(NS(=O)(=O)c2cc(-c3cnc(C)o3)ccc2OC)c1 | 6.51 µM (active)
89 | Cc1ccc(C(=O)OCC(=O)NC(=O)Cc2ccccc2)c(O)c1 | inactive
90 | O=C(NNC(=O)c1cccnc1)Nc1ccccc1 | inactive
91 | O=C(CNC(=O)c1ccccc1Br)NNC(=O)c1cccs1 | inactive
92 | CN1CCCc2cc(C#N)c(=O)[nH]c21 | inactive
93 | N#CCCN1CCN(S(=O)(=O)c2ccc(S(=O)(=O)NC3CC3)cc2)CC1 | inactive
94 | CSc1ccc(CNCCN2CCOCC2)cc1 | inactive
95 | COc1ccc2c(c1)CC[C@@H]1[C@@H]2CC[C@]2(C)C(=O)CC[C@@H]12 | inactive
96 | COC(=O)c1ccccc1NC(=O)CN(Cc1ccccc1)S(C)(=O)=O | inactive
97 | CCCc1nc2c([nH]1)C(c1cccnc1)C(C#N)=C(N)O2 (stereo not drawn) | inactive
98 | OC(COc1ccccc1)Cn1cc(Br)cn1 (stereo not drawn) | inactive
99 | COc1ccc(-c2nc(CN3CCC(C(=O)NCc4ccccc4)CC3)c(C)o2)cc1OC | inactive
100 | Cc1ccc(NN=Nc2nc3c([nH]2)c(=O)n(C)c(=O)n3C)cc1 | inactive
101 | COC(=O)c1cccc(C(=O)N2CCC(CCC(=O)NCc3ccc(F)cc3)CC2)c1 | inactive
102 | COc1ccc(-c2noc(CCC(=O)N3CCN(c4cccc(C)c4)CC3)n2)cc1 | 13 µM (active)
103 | Cn1c(S(=O)(=O)O)nc2ccccc21 | inactive
